Data taken from PubChem BioAssay AID1159580 (chemical genetic matrix, 2015).
Among all 5,500 compounds or so, about 2,000 (36%) were called active. Roughly 18% stayed inconclusive and do not appear here. Cut-off read from the data, not from the text of the source: active = normalized growth mostly below about 0.91 (no sharp cut-off); inconclusive = no clear call, values can overlap the other calls; inactive = mostly above about 0.92. Some of the results follow.

Experiment: chemical genetic growth profiling, strain panel (AID 1159580);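 note: tested at 20 µM; growth read once vehicle control cultures reached saturation at 30 °C; 1 = growth at the plate median or of vehicle wells; lower values mean less growth of the strain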
Conditions: S. cerevisiae deletion strains, growth OD

Measured: normalized growth

C#CCOC(=O)C1=CCCN(C)C1
inactive: locus YAL013W, strain DEP1, stronger effect = lower value 1.01 | locus YAL040C, strain CLN3, stronger effect = lower value 1.02 | locus YDR363W, strain ESC2, stronger effect = lower value 0.986 | locus YER002W, strain NOP16, stronger effect = lower value 1.03 | locus YGR078C, strain PAC10, stronger effect = lower value 1.01 | locus YGR229C, strain SMI1, stronger effect = lower value 1.01 | locus YMR263W, strain SAP30, stronger effect = lower value 1 | locus YMR307W, strain GAS1, stronger effect = lower value 0.959 | locus YNL153C, strain GIM3, stronger effect = lower value 1.03 | locus YNL175C, strain NOP13, stronger effect = lower value 1.01 | locus YNL197C, strain WHI3, stronger effect = lower value 0.99 | locus YNL224C, strain SQS1, stronger effect = lower value 0.998 | locus YNL322C, strain KRE1, stronger effect = lower value 1 | locus YOR083W, strain WHI5 (second series), stronger effect = lower value 1

CC(C)(N)Cc1ccccc1
inactive: locus YHR030C, strain SLT2, stronger effect = lower value 1.02 | locus YHR079C, strain IRE1, stronger effect = lower value 1.02 | locus YJL095W, strain BCK1, stronger effect = lower value 1 | locus YJR066W, strain TOR1, stronger effect = lower value 0.947 | locus YLR113W, strain HOG1, stronger effect = lower value 0.965 | locus YNL183C, strain NPR1, stronger effect = lower value 0.937 | locus YOR231W, strain MKK1, stronger effect = lower value 1.01 | locus YPL256C, strain CLN2, stronger effect = lower value 1.03
